From paper PMC11006913 come the findings set out here.

Where a chain is given by its changes, count along the chain named.

What all share (experiment): PBM; 200 nM protein, PBS
What all share (details): dsDNA, one strand shown

Experiment [1] deals with HOXB6 (Homo sapiens, UniProt P17509 132-218, K202E).
Experiment [2] addresses HOXA2 (Homo sapiens, UniProt O43364 129-215, R185T).
In experiment [3] the target is HOXA2 (Homo sapiens, UniProt O43364 129-215, R185K).
Experiment [4] deals with HOXA2 (Homo sapiens, UniProt O43364 129-215, Y150S).
Sequence of HOXA2 (Homo sapiens, UniProt O43364 129-215, Y150S) (O43364 129-215 Y150S): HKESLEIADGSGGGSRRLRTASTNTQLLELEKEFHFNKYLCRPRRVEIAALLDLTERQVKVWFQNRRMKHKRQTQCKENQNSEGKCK
For experiment [5], the target named is HOXA2 (Homo sapiens, UniProt O43364 129-215).
Sequence of HOXA2 (Homo sapiens, UniProt O43364 129-215) (O43364 129-215): as the sequence (O43364 129-215 Y150S) above, with S22Y counted along it
The target of experiment [6] is HOXB6 (Homo sapiens, UniProt P17509 132-218).
Sequence of HOXB6 (Homo sapiens, UniProt P17509 132-218) (P17509 132-218): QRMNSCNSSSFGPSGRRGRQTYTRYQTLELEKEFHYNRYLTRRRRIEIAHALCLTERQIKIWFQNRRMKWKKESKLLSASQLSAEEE
For experiment [7], the target named is HOXD13 (Homo sapiens, UniProt P35453 263-343, T313R).
Sequence of HOXD13 (Homo sapiens, UniProt P35453 263-343, T313R) (P35453 263-343 T313R): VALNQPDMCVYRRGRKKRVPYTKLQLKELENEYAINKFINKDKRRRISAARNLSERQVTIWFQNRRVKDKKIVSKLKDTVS
In experiment [8] the target is HOXD13 (Homo sapiens, UniProt P35453 263-343).
Sequence of HOXD13 (Homo sapiens, UniProt P35453 263-343) (P35453 263-343): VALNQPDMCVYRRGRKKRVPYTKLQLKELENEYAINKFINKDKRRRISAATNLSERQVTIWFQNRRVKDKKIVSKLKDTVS
Experiment [9] has as its target HOXD13 (Homo sapiens, UniProt P35453 263-343, T313A).
Experiment [10] has as its target PROP1 (Homo sapiens, UniProt O75360 56-141).
For experiment [11], the target named is PROP1 (Homo sapiens, UniProt O75360 56-141, R99H).
Sequence of PROP1 (Homo sapiens, UniProt O75360 56-141, R99H) (O75360 56-141 R99H): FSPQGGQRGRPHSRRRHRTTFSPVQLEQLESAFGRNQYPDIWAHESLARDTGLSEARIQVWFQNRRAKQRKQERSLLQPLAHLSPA
Experiment [12] deals with PROP1 (Homo sapiens, UniProt O75360 56-141, F88S).
Sequence of PROP1 (Homo sapiens, UniProt O75360 56-141, F88S) (O75360 56-141 F88S): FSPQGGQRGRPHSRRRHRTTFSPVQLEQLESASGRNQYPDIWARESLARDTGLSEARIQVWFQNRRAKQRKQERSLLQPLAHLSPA
A further experiment deals with PITX2 (Homo sapiens, UniProt Q99697 72-157).
Experiment [13] deals with VAX1 (Homo sapiens, UniProt Q5SQQ9 86-172).
Sequence of VAX1 (Homo sapiens, UniProt Q5SQQ9 86-172) (Q5SQQ9 86-172): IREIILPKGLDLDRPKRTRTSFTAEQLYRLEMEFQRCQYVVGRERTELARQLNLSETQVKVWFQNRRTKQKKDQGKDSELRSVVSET
The target of experiment [14] is VAX1 (Homo sapiens, UniProt Q5SQQ9 86-172, T142I).
Sequence of VAX1 (Homo sapiens, UniProt Q5SQQ9 86-172, T142I) (Q5SQQ9 86-172 T142I): as the sequence (Q5SQQ9 86-172) above, with T57I counted along it
Experiment [15] has as its target VAX1 (Homo sapiens, UniProt Q5SQQ9 86-172, K157R).
Experiment [16] deals with ALX3 (Homo sapiens, UniProt O95076 139-225, N203Q).
Sequence of ALX3 (Homo sapiens, UniProt O95076 139-225, N203Q) (O95076 139-225 N203Q): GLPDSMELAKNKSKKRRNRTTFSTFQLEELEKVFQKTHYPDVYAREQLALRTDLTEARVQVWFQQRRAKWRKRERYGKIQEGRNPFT
Experiment [17] addresses ALX3 (Homo sapiens, UniProt O95076 139-225, N203S).
In experiment [18] the target is MSX2 (Homo sapiens, UniProt P35548 130-214, R199I).
Sequence of MSX2 (Homo sapiens, UniProt P35548 130-214, R199I) (P35548 130-214 R199I): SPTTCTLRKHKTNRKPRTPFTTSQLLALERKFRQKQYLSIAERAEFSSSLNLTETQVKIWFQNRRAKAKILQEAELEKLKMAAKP
In experiment [19] the target is ALX1 (Homo sapiens, UniProt Q15699 118-204, L144V).
Sequence of ALX1 (Homo sapiens, UniProt Q15699 118-204, L144V) (Q15699 118-204 L144V): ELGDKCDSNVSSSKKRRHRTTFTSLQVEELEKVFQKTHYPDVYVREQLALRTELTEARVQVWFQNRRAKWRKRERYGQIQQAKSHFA
For experiment [20], the target named is ALX1 (Homo sapiens, UniProt Q15699 118-204, L144R).
Sequence of ALX1 (Homo sapiens, UniProt Q15699 118-204, L144R) (Q15699 118-204 L144R): as the sequence (Q15699 118-204 L144V) above, with V27R counted along it
Experiment [21] deals with MSX2 (Homo sapiens, UniProt P35548 130-214).
Sequence of MSX2 (Homo sapiens, UniProt P35548 130-214) (P35548 130-214): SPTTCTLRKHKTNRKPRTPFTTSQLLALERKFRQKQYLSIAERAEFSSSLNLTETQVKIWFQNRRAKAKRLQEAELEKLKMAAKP
The target of experiment [22] is ALX3 (Homo sapiens, UniProt O95076 139-225).
Sequence of ALX3 (Homo sapiens, UniProt O95076 139-225) (O95076 139-225): as the sequence (O95076 139-225 N203Q) above, with Q65N counted along it
The target of experiment [23] is ALX3 (Homo sapiens, UniProt O95076 139-225, L168Q).
Sequence of ALX3 (Homo sapiens, UniProt O95076 139-225, L168Q) (O95076 139-225 L168Q): as the sequence (O95076 139-225 N203Q) above, with L30Q, Q65N counted along it
In experiment [24] the target is ALX3 (Homo sapiens, UniProt O95076 139-225, L168V).
Sequence of ALX3 (Homo sapiens, UniProt O95076 139-225, L168V) (O95076 139-225 L168V): as the sequence (O95076 139-225 N203Q) above, with L30V, Q65N counted along it
Experiment [25] has as its target MSX2 (Homo sapiens, UniProt P35548 130-214, F161Y).
For experiment [26], the target named is NKX3-2 (Homo sapiens, UniProt P78367 192-278, P234S).
Sequence of NKX3-2 (Homo sapiens, UniProt P78367 192-278, P234S) (P78367 192-278 P234S): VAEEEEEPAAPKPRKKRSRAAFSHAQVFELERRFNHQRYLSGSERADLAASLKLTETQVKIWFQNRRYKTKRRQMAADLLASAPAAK
For experiment [27], the target named is ALX1 (Homo sapiens, UniProt Q15699 118-204).
Sequence of ALX1 (Homo sapiens, UniProt Q15699 118-204) (Q15699 118-204): as the sequence (Q15699 118-204 L144V) above, with V27L counted along it
In experiment [28] the target is NKX3-2 (Homo sapiens, UniProt P78367 192-278).
Sequence of NKX3-2 (Homo sapiens, UniProt P78367 192-278) (P78367 192-278): as the sequence (P78367 192-278 P234S) above, with S43P counted along it
A further experiment addresses T1, NKX2-4 (Homo sapiens, UniProt Q9H2Z4 175-261).
T1 sequence: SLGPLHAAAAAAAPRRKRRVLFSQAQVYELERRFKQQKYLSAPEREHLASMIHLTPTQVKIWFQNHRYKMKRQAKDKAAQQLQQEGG

The target of experiment [29] is T2, SIX6 (Homo sapiens, UniProt O95475 114-200, L143M).
T2 sequence: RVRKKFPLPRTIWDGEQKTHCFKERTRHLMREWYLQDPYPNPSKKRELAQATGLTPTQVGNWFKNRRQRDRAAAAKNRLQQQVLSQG

The target in experiment [30] is T3, SIX6 (Homo sapiens, UniProt O95475 114-200, L143I).
T3 sequence: T2 sequence with M30I

A further experiment deals with T4, PAX4 (Homo sapiens, UniProt O43316 9-242, F177Y).
T4 sequence: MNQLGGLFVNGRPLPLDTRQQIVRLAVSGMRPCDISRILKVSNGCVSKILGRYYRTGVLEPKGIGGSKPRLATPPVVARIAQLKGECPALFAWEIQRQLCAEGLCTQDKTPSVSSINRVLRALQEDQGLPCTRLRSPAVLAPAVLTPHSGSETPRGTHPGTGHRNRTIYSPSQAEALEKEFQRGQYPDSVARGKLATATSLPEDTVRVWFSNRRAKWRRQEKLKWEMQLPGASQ

Another experiment has as its target HOXC9 (Homo sapiens, UniProt P31274 178-260, R222W).

Sequence of HOXB6 (Homo sapiens, UniProt P17509 132-218, K202E) (P17509 132-218 K202E): as the sequence (P17509 132-218) above, with K71E counted along it
Sequence of HOXA2 (Homo sapiens, UniProt O43364 129-215, R185K) (O43364 129-215 R185K): as the sequence (O43364 129-215 Y150S) above, with S22Y, R57K counted along it
Sequence of HOXD13 (Homo sapiens, UniProt P35453 263-343, T313A) (P35453 263-343 T313A): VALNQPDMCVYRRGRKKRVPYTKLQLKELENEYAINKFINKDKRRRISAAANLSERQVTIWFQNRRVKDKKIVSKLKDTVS
Sequence of HOXA2 (Homo sapiens, UniProt O43364 129-215, R185T) (O43364 129-215 R185T): as the sequence (O43364 129-215 Y150S) above, with S22Y, R57T counted along it
Sequence of PROP1 (Homo sapiens, UniProt O75360 56-141) (O75360 56-141): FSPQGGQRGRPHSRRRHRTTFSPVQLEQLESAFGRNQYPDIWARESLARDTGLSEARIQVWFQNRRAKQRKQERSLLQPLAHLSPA
Sequence of ALX3 (Homo sapiens, UniProt O95076 139-225, N203S) (O95076 139-225 N203S): as the sequence (O95076 139-225 N203Q) above, with Q65S counted along it
Sequence of MSX2 (Homo sapiens, UniProt P35548 130-214, F161Y) (P35548 130-214 F161Y): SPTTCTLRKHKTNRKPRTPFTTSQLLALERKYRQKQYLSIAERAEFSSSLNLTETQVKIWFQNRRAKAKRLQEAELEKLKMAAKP
Sequence of VAX1 (Homo sapiens, UniProt Q5SQQ9 86-172, K157R) (Q5SQQ9 86-172 K157R): as the sequence (Q5SQQ9 86-172) above, with K72R counted along it
Sequence of HOXC9 (P31274 178-260 R222W): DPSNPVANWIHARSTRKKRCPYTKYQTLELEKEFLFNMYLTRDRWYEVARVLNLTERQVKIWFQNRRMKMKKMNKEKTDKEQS

As to AGCCTTGC, the binding signal in the experiment with HOXB6 [1] is 9.12 upbm affinity estimate (log intensity, higher = more binding, comparable within an allelic series); with HOXA2 [2], 7.13 upbm affinity estimate (log intensity, higher = more binding, comparable within an allelic series); with HOXA2 [3] it was 10.3 upbm affinity estimate (log intensity, higher = more binding, comparable within an allelic series); with HOXA2 [4] it was 10.6 upbm affinity estimate (log intensity, higher = more binding, comparable within an allelic series); in the experiment with HOXA2 [5], 7.12 upbm affinity estimate (log intensity, higher = more binding, comparable within an allelic series); in the experiment with HOXB6 [6], 8.94 upbm affinity estimate (log intensity, higher = more binding, comparable within an allelic series).

As for ACATTAAC, in the experiment with HOXB6 [1], the binding signal was 10 upbm affinity estimate (log intensity, higher = more binding, comparable within an allelic series).

Turning to CCACGGGC, the binding signal in the experiment with HOXB6 [1] was 9 upbm affinity estimate (log intensity, higher = more binding, comparable within an allelic series); with HOXD13 [7], 9.41 upbm affinity estimate (log intensity, higher = more binding, comparable within an allelic series); with HOXD13 [8], 9.46 upbm affinity estimate (log intensity, higher = more binding, comparable within an allelic series); with HOXD13 [9], 9.44 upbm affinity estimate (log intensity, higher = more binding, comparable within an allelic series); in the experiment with HOXB6 [6], 9.06 upbm affinity estimate (log intensity, higher = more binding, comparable within an allelic series).

CCTCGGAC: the binding signal in the experiment with HOXB6 [1] is 9.1 upbm affinity estimate (log intensity, higher = more binding, comparable within an allelic series); with HOXB6 [6], 8.96 upbm affinity estimate (log intensity, higher = more binding, comparable within an allelic series).

With CGGAGGCC, the binding signal with HOXB6 [1] was 8.93 upbm affinity estimate (log intensity, higher = more binding, comparable within an allelic series); in the experiment with HOXA2 [2] it was 7.34 upbm affinity estimate (log intensity, higher = more binding, comparable within an allelic series); with HOXD13 [7] it was 9.47 upbm affinity estimate (log intensity, higher = more binding, comparable within an allelic series); with HOXA2 [3], 10.1 upbm affinity estimate (log intensity, higher = more binding, comparable within an allelic series); in the experiment with HOXD13 [8], 9.47 upbm affinity estimate (log intensity, higher = more binding, comparable within an allelic series); with HOXD13 [9] it was 9.66 upbm affinity estimate (log intensity, higher = more binding, comparable within an allelic series). In addition, the binding signal is 10.3 upbm affinity estimate (log intensity, higher = more binding, comparable within an allelic series) in the experiment with HOXA2 [4]; 7.12 upbm affinity estimate (log intensity, higher = more binding, comparable within an allelic series) in the experiment with HOXA2 [5]; 8.97 upbm affinity estimate (log intensity, higher = more binding, comparable within an allelic series) with HOXB6 [6].

Take CCACGCTC: the binding signal with HOXB6 [1] was 8.98 upbm affinity estimate (log intensity, higher = more binding, comparable within an allelic series); with PROP1 [10], 6.83 upbm affinity estimate (log intensity, higher = more binding, comparable within an allelic series); with PROP1 [11], 6.88 upbm affinity estimate (log intensity, higher = more binding, comparable within an allelic series); in the experiment with PROP1 [12] it was 6.58 upbm affinity estimate (log intensity, higher = more binding, comparable within an allelic series); with HOXB6 [6], 9.03 upbm affinity estimate (log intensity, higher = more binding, comparable within an allelic series).

Take CGTGGCAG: the binding signal was 9.05 upbm affinity estimate (log intensity, higher = more binding, comparable within an allelic series) with HOXB6 [1]; 7.29 upbm affinity estimate (log intensity, higher = more binding, comparable within an allelic series) in the experiment with HOXA2 [2]; 8.07 upbm affinity estimate (log intensity, higher = more binding, comparable within an allelic series) in the experiment with PITX2; 10.5 upbm affinity estimate (log intensity, higher = more binding, comparable within an allelic series) with HOXA2 [3]; 7.05 upbm affinity estimate (log intensity, higher = more binding, comparable within an allelic series) with VAX1 [13]; 7.33 upbm affinity estimate (log intensity, higher = more binding, comparable within an allelic series) with VAX1 [14]. Moreover, the binding signal is 10.4 upbm affinity estimate (log intensity, higher = more binding, comparable within an allelic series) with HOXA2 [4]; 7.45 upbm affinity estimate (log intensity, higher = more binding, comparable within an allelic series) with HOXA2 [5]; 7.05 upbm affinity estimate (log intensity, higher = more binding, comparable within an allelic series) with VAX1 [15]; 9.07 upbm affinity estimate (log intensity, higher = more binding, comparable within an allelic series) in the experiment with HOXB6 [6].

Turning to CAGCAGGG, the binding signal with HOXB6 [1] is 9.1 upbm affinity estimate (log intensity, higher = more binding, comparable within an allelic series); in the experiment with HOXA2 [2], 7.49 upbm affinity estimate (log intensity, higher = more binding, comparable within an allelic series); in the experiment with HOXA2 [3] it was 10.3 upbm affinity estimate (log intensity, higher = more binding, comparable within an allelic series); with HOXA2 [4] it was 10.3 upbm affinity estimate (log intensity, higher = more binding, comparable within an allelic series); in the experiment with HOXA2 [5] it was 7.08 upbm affinity estimate (log intensity, higher = more binding, comparable within an allelic series); with HOXB6 [6], 9.13 upbm affinity estimate (log intensity, higher = more binding, comparable within an allelic series).

For TAATATTA, the binding signal in the experiment with HOXB6 [1] was 10 upbm affinity estimate (log intensity, higher = more binding, comparable within an allelic series); with ALX3 [16], 8.61 upbm affinity estimate (log intensity, higher = more binding, comparable within an allelic series); with ALX3 [17], 8.68 upbm affinity estimate (log intensity, higher = more binding, comparable within an allelic series).

Take CGGATCCG: the binding signal in the experiment with HOXB6 [1] was 9.01 upbm affinity estimate (log intensity, higher = more binding, comparable within an allelic series); with MSX2 [18], 9.47 upbm affinity estimate (log intensity, higher = more binding, comparable within an allelic series); in the experiment with ALX1 [19], 6.32 upbm affinity estimate (log intensity, higher = more binding, comparable within an allelic series); with ALX3 [16] it was 7.82 upbm affinity estimate (log intensity, higher = more binding, comparable within an allelic series); with ALX1 [20] it was 6.18 upbm affinity estimate (log intensity, higher = more binding, comparable within an allelic series); in the experiment with MSX2 [21], 9.48 upbm affinity estimate (log intensity, higher = more binding, comparable within an allelic series). The binding signal with ALX3 [22] was 7.83 upbm affinity estimate (log intensity, higher = more binding, comparable within an allelic series); in the experiment with ALX3 [23], 7.82 upbm affinity estimate (log intensity, higher = more binding, comparable within an allelic series); in the experiment with ALX3 [24], 7.74 upbm affinity estimate (log intensity, higher = more binding, comparable within an allelic series); in the experiment with MSX2 [25], 9.45 upbm affinity estimate (log intensity, higher = more binding, comparable within an allelic series); with NKX3-2 [26], 10.3 upbm affinity estimate (log intensity, higher = more binding, comparable within an allelic series); with ALX1 [27] it was 6.2 upbm affinity estimate (log intensity, higher = more binding, comparable within an allelic series). The binding signal in the experiment with ALX3 [17] was 7.82 upbm affinity estimate (log intensity, higher = more binding, comparable within an allelic series); with HOXB6 [6] it was 8.86 upbm affinity estimate (log intensity, higher = more binding, comparable within an allelic series); in the experiment with NKX3-2 [28], 10.3 upbm affinity estimate (log intensity, higher = more binding, comparable within an allelic series).

ACTACTAG: the binding signal in the experiment with NKX2-4 was 11.1 upbm affinity estimate (log intensity, higher = more binding, comparable within an allelic series).

Take ATAAAAGC: the binding signal with HOXB6 [1] was 9.53 upbm affinity estimate (log intensity, higher = more binding, comparable within an allelic series); in the experiment with MSX2 [21] it was 10.9 upbm affinity estimate (log intensity, higher = more binding, comparable within an allelic series); in the experiment with MSX2 [25], 10.8 upbm affinity estimate (log intensity, higher = more binding, comparable within an allelic series); with HOXB6 [6], 10.3 upbm affinity estimate (log intensity, higher = more binding, comparable within an allelic series).

For the sequence ATCTGATC, the binding signal with SIX6 [29] was 11 upbm affinity estimate (log intensity, higher = more binding, comparable within an allelic series); with SIX6 [30] it was 10.4 upbm affinity estimate (log intensity, higher = more binding, comparable within an allelic series).

For the sequence AGATATCC, in the experiment with SIX6 [29], the binding signal was 10.9 upbm affinity estimate (log intensity, higher = more binding, comparable within an allelic series).

As to TGACTTAA, the binding signal with HOXB6 [1] was 9.69 upbm affinity estimate (log intensity, higher = more binding, comparable within an allelic series); with HOXB6 [6], 10.5 upbm affinity estimate (log intensity, higher = more binding, comparable within an allelic series).

For AATTTAAT, the binding signal in the experiment with HOXB6 [1] was 9.98 upbm affinity estimate (log intensity, higher = more binding, comparable within an allelic series); with HOXD13 [7] it was 10.4 upbm affinity estimate (log intensity, higher = more binding, comparable within an allelic series); with HOXD13 [8], 11.5 upbm affinity estimate (log intensity, higher = more binding, comparable within an allelic series); with PAX4, 10.9 upbm affinity estimate (log intensity, higher = more binding, comparable within an allelic series); with PROP1 [10] it was 11.2 upbm affinity estimate (log intensity, higher = more binding, comparable within an allelic series); with PROP1 [11], 10.7 upbm affinity estimate (log intensity, higher = more binding, comparable within an allelic series). The binding signal in the experiment with HOXD13 [9] was 11.3 upbm affinity estimate (log intensity, higher = more binding, comparable within an allelic series); with HOXC9, 11.1 upbm affinity estimate (log intensity, higher = more binding, comparable within an allelic series); with PROP1 [12] it was 7.76 upbm affinity estimate (log intensity, higher = more binding, comparable within an allelic series).
